From PubChem BioAssay (NCI) come the findings set out here.

The panel holds about 83,000 compounds, 20% with a hit somewhere; the sample as a whole holds those more often.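 Results are percent growth after 48 hours of single-concentration exposure. 100 means growth as in untreated cells, lower positive values show inhibition; negative values down to -100 show cell death.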 Unmarked numbers belong to inactive results. Active and inactive are the calls of the source. How the source made its calls: active means growth percent below 10; inactive means the rest.

Among the test systems are HCT-15 colon; HT29 colon; SNB-19 CNS; U251 CNS; PC-3 prostate; SK-MEL-5 melanoma; UACC-62 melanoma; LOX IMVI melanoma; SK-MEL-28 melanoma; SK-MEL-2 melanoma; EKVX NSCLC; SN12C renal; UO-31 renal; TK-10 renal; ACHN renal; CAKI-1 renal; CCRF-CEM leukemia; MOLT-4 leukemia; SNB-75 CNS; A498 renal.
Common to all, as to assay: NCI-60 one-dose screen, 48 h (100 = growth as untreated, 0 = no growth, -100 = all killed)
Common to all, as to conditions: 10 µM unless noted

In the case of `O=C1Nc2ccc(Cl)cc2/C1=N/N=C/c1c[nH]c2ccccc12`, the growth is 66.9% with HCT-15 colon; 86.9% in the assay on HT29 colon; 86.3% in the assay with SNB-19 CNS; 70.9% with U251 CNS; 93.8% in the assay with PC-3 prostate; 87.7% in the assay on SK-MEL-5 melanoma. Also, the growth with UACC-62 melanoma was 43.1%; with LOX IMVI melanoma, 74%; in the assay with SK-MEL-28 melanoma it was 102%; in the assay with SK-MEL-2 melanoma it was 66.3%; with EKVX NSCLC, 22.6%; in the assay on SN12C renal, 80.5%. The growth was 40.9% in the assay with UO-31 renal; 75.8% in the assay with TK-10 renal; 49.8% in the assay with ACHN renal; 28.9% in the assay with CAKI-1 renal; 85.7% in the assay with CCRF-CEM leukemia; 92.1% in the assay on MOLT-4 leukemia.

With `Nc1c(C(=O)Nc2ccccc2)sc2nc3c(cc12)CCCCCC3`, the growth was 16.3% with HCT-15 colon; -9.08% (active) in the assay on HT29 colon; 4.5% (active) in the assay with SNB-75 CNS; 9.62% (active) with U251 CNS; 31.8% in the assay with PC-3 prostate; 9.45% (active) with SK-MEL-5 melanoma. In addition, the growth in the assay with LOX IMVI melanoma was 35.1%; in the assay with SK-MEL-28 melanoma it was 27.8%; with SK-MEL-2 melanoma, 9.7% (active); in the assay with UO-31 renal, 16.6%; with ACHN renal, 26.5%; with CAKI-1 renal, 42%. Further, the growth in the assay with A498 renal is -0.375% (active); in the assay with CCRF-CEM leukemia, 6.81% (active); in the assay on MOLT-4 leukemia, 18.3%.

In the case of `COc1ccc(OC)c(/C=C2\COc3ccc(O)cc3C2=O)c1`, the growth is 78.5% in the assay on HCT-15 colon; 45.9% with HT29 colon; 84.5% in the assay on SNB-19 CNS; 84.6% with U251 CNS; 95.2% with PC-3 prostate; 84.3% in the assay with UACC-62 melanoma. Moreover, the growth is 51.3% in the assay on LOX IMVI melanoma; 94.9% in the assay on SK-MEL-28 melanoma; 100% in the assay on SK-MEL-2 melanoma; 103% in the assay with EKVX NSCLC; 84.1% in the assay with SN12C renal; 86.6% with UO-31 renal. Besides, the growth is 97% in the assay with TK-10 renal; 78.9% in the assay on ACHN renal; 95.7% in the assay with CAKI-1 renal; 100% in the assay on A498 renal; 64.9% in the assay with MOLT-4 leukemia.

For `COc1cccc(-c2nc3sccn3c2-c2ccnc(NCCNS(=O)(=O)c3c(Cl)cccc3Cl)c2)c1`, the growth with HCT-15 colon is 47.3%; in the assay on SNB-75 CNS, 42.8%; in the assay with SNB-19 CNS, 77%; in the assay with U251 CNS it was 70.1%; with PC-3 prostate, 41.2%; in the assay on SK-MEL-5 melanoma, 26%. Also, the growth in the assay with UACC-62 melanoma is 28.6%; in the assay with LOX IMVI melanoma, 58.6%; in the assay with SK-MEL-28 melanoma, 90.4%; in the assay on SK-MEL-2 melanoma, 74.6%; in the assay on EKVX NSCLC, 55.6%; with UO-31 renal, 24.1%. Also, the growth in the assay with TK-10 renal was 68.5%; in the assay with ACHN renal, 44%; in the assay with CAKI-1 renal, 36.3%; in the assay on A498 renal it was 48.6%; in the assay on CCRF-CEM leukemia, 31.1%; with MOLT-4 leukemia it was 33.7%.

With `COc1cc2c(cc1OC)-c1ccc3cc4c(cc3c1N(CCN(C)C)C2)OCO4`, the growth in the assay with HCT-15 colon was 56.7%; with SNB-75 CNS, -5.56% (active); in the assay with SNB-19 CNS it was 8.26% (active); with U251 CNS, -42.9% (active); with PC-3 prostate it was 0.178% (active); in the assay on SK-MEL-5 melanoma it was -10.9% (active). The growth is 3.42% (active) with UACC-62 melanoma; -83.2% (active) in the assay with LOX IMVI melanoma; 43.7% in the assay on SK-MEL-28 melanoma; 36% with SK-MEL-2 melanoma; 25.4% in the assay with EKVX NSCLC; 0.583% (active) in the assay with SN12C renal. Further, the growth in the assay with UO-31 renal is 24.2%; in the assay with TK-10 renal, 16.6%; with A498 renal, -33.8% (active); in the assay with CCRF-CEM leukemia it was -1.03% (active); in the assay with MOLT-4 leukemia it was 0.14% (active).

Turning to `O=C1NCC(=O)N(Cc2ccco2)[C@H]1Cc1ccccc1`, the growth with HCT-15 colon was 98.4%; with SNB-75 CNS it was 94.5%; in the assay with SNB-19 CNS, 94.5%; with U251 CNS, 88.6%; with PC-3 prostate, 91%; with SK-MEL-5 melanoma it was 102%. Moreover, the growth with UACC-62 melanoma is 96.6%; with LOX IMVI melanoma, 95.6%; in the assay on SK-MEL-28 melanoma, 107%; with EKVX NSCLC it was 89.2%; in the assay with SN12C renal it was 98.1%; with UO-31 renal, 99.8%. Further, the growth in the assay with TK-10 renal was 85.5%; with ACHN renal, 105%; in the assay on CAKI-1 renal, 97.4%; in the assay with A498 renal, 52.9%; in the assay on CCRF-CEM leukemia, 103%; in the assay with MOLT-4 leukemia it was 102%.

For the molecule `C=C1C(=O)O[C@H]2[C@H]1CC/C(Cn1cc(CNCCc3c[nH]c4ccc(Cl)cc34)nn1)=C\CC[C@@]1(C)O[C@@H]21`, the growth is 88.6% in the assay on HCT-15 colon; 69.6% in the assay on SNB-75 CNS; 83.7% in the assay on SNB-19 CNS; 60.2% with U251 CNS; 75% in the assay with PC-3 prostate; 86.6% in the assay on SK-MEL-5 melanoma. The growth with UACC-62 melanoma was 63%; in the assay on LOX IMVI melanoma, 62%; in the assay with SK-MEL-28 melanoma it was 81.5%; in the assay on SK-MEL-2 melanoma it was 52.3%; with EKVX NSCLC, 84.1%; with SN12C renal, 58.6%. In addition, the growth with UO-31 renal is 80.1%; in the assay with TK-10 renal, 0.209% (active); in the assay with ACHN renal, 54%; with CAKI-1 renal, 48.2%; in the assay with A498 renal it was 90%; in the assay with CCRF-CEM leukemia it was -29.6% (active). In addition, the growth in the assay with MOLT-4 leukemia is 0.755% (active).

As for `CN1C[C@@H](c2ccc(Cl)cc2)[C@]2(NC(=S)N(c3ccc(F)c(Cl)c3)C2=O)[C@@]12C(=O)NC1C=CC(Cl)=C[C@H]12` (some centres undefined), the growth with HCT-15 colon is 48.5%; in the assay with SNB-75 CNS, 53.2%; in the assay on SNB-19 CNS it was 47.2%; in the assay with U251 CNS, 59.9%; in the assay on PC-3 prostate, 8.42% (active); in the assay with SK-MEL-5 melanoma, 44.5%. Further, the growth with UACC-62 melanoma was 55.7%; with LOX IMVI melanoma, 43.5%; in the assay on SK-MEL-28 melanoma, 72.6%; with SK-MEL-2 melanoma, 53.3%; in the assay on EKVX NSCLC, 50.7%; in the assay on UO-31 renal, 26.1%. Besides, the growth is 82% with TK-10 renal, 66.8% in the assay with A498 renal, 6.69% (active) in the assay with CCRF-CEM leukemia and 3.29% (active) with MOLT-4 leukemia.

For the molecule `CCN(CCO)CC(=O)c1cc(Cl)cc(Cl)c1Cl`, the growth is 101% with HCT-15 colon; 95.3% in the assay with SNB-75 CNS; 105% in the assay on SNB-19 CNS; 101% in the assay with U251 CNS; 84% with PC-3 prostate; 105% in the assay with SK-MEL-5 melanoma. Besides, the growth in the assay on UACC-62 melanoma is 98.3%; in the assay on LOX IMVI melanoma, 99.6%; in the assay on SK-MEL-28 melanoma it was 111%; with SK-MEL-2 melanoma, 92.4%; in the assay on EKVX NSCLC, 105%; in the assay on SN12C renal it was 100%. Also, the growth is 93.5% in the assay on UO-31 renal; 86.7% in the assay on TK-10 renal; 102% in the assay on A498 renal; 82.9% in the assay with CCRF-CEM leukemia; 90.5% in the assay on MOLT-4 leukemia.

Turning to `Cc1c2c(cn1Cc1ccccc1)CCc1cn[nH]c1-2`, the growth in the assay on HCT-15 colon is 99.3%; in the assay on SNB-75 CNS, 92.2%; in the assay on SNB-19 CNS, 86.9%; with U251 CNS, 89.3%; in the assay with PC-3 prostate, 74.9%; in the assay with SK-MEL-5 melanoma it was 89%. In addition, the growth is 76.8% with UACC-62 melanoma; 90.8% in the assay with LOX IMVI melanoma; 105% with SK-MEL-28 melanoma; 96.4% in the assay with SK-MEL-2 melanoma; 99.1% in the assay with EKVX NSCLC; 98.3% in the assay on SN12C renal. Besides, the growth was 75.2% with UO-31 renal; 118% in the assay on TK-10 renal; 99.6% in the assay with ACHN renal; 84.1% with CAKI-1 renal; 108% in the assay on A498 renal; 77% with CCRF-CEM leukemia. In the assay on MOLT-4 leukemia, the growth was 85.1%.

Regarding `CCOc1ccc(S(=O)(=O)c2ccc(C)cc2)c2c1no[n+]2[O-]`, the growth in the assay on HT29 colon is 52.8%; with SNB-75 CNS it was 54.7%; with SNB-19 CNS, 87.9%; in the assay with U251 CNS it was 80.1%; in the assay with PC-3 prostate it was 82.1%; with SK-MEL-5 melanoma it was 72.5%. The growth in the assay with UACC-62 melanoma is 78.5%; with LOX IMVI melanoma it was 87.1%; in the assay on SK-MEL-28 melanoma it was 104%; in the assay with SK-MEL-2 melanoma it was 82.5%; in the assay on EKVX NSCLC, 83.9%; in the assay on SN12C renal, 94.8%. In addition, the growth in the assay with UO-31 renal was 83.3%; in the assay with TK-10 renal, 92.3%; in the assay on ACHN renal it was 85.6%; in the assay with CAKI-1 renal it was 71.8%; with A498 renal, 67.2%.

In the case of `CCOC(=O)c1c2c(c(C)n1C)-c1nn(Cc3ccc(OC)cc3)cc1CC2`, the growth with HCT-15 colon was 83.9%; in the assay on SNB-75 CNS it was 103%; in the assay with SNB-19 CNS, 95.2%; in the assay with U251 CNS it was 96.4%; in the assay with PC-3 prostate it was 66.3%; in the assay on SK-MEL-5 melanoma, 69.6%. The growth in the assay on UACC-62 melanoma is 68.9%; in the assay with LOX IMVI melanoma, 84.5%; in the assay with SK-MEL-28 melanoma it was 119%; in the assay on SK-MEL-2 melanoma it was 111%; with EKVX NSCLC, 79.6%; with SN12C renal, 92.5%. In addition, the growth with UO-31 renal was 91.3%; with TK-10 renal, 206%; in the assay with ACHN renal, 91.9%; in the assay on CAKI-1 renal, 85.2%; in the assay with A498 renal it was 98.7%; in the assay on CCRF-CEM leukemia it was 82.9%. Moreover, the growth in the assay with MOLT-4 leukemia was 69.4%.

As for `CC1=NN(c2cccc(Cl)c2)C(=O)/C1=C\c1cn(CC(O)CN2CCCCC2)c2ccccc12` (centres undefined), the growth was 36.8% with HCT-15 colon; 87.2% in the assay with SNB-75 CNS; 84.2% with SNB-19 CNS; 36.5% in the assay with U251 CNS; 62.3% with PC-3 prostate; 55.5% in the assay with SK-MEL-5 melanoma. Further, the growth was -47.4% (active) with UACC-62 melanoma; 11% in the assay on LOX IMVI melanoma; -28.1% (active) in the assay with SK-MEL-28 melanoma; 73.8% in the assay on SK-MEL-2 melanoma; 88% in the assay on EKVX NSCLC; 66.3% in the assay on SN12C renal. The growth with UO-31 renal was 67%; in the assay on TK-10 renal, 71.7%; in the assay on ACHN renal, 38.6%; in the assay with CAKI-1 renal it was 24%; in the assay on A498 renal, 80.2%; in the assay with CCRF-CEM leukemia it was 41.9%. Moreover, the growth with MOLT-4 leukemia is 48.3%.
